Among all 68,000 compounds or so, about 2,700 (4%) showed an effect of 50% or more. Only a selection was taken, and strong results are over-represented in it overall.
tested on: Plasmodium berghei; test: Screen against P. berghei liver stage (PbLuc), transformed with Luciferase, at 2uM; type: functional, HepG2; conditions: tested at 2 uM

SMILES	INHIBITION
O=C(c1cccnc1)N1CCOC(c2ccc(-c3cncnc3)cn2)C1 (stereo not drawn)	-6.04%
CC1(CO)COC(Cc2ccc(Cl)cc2)=N1 (stereo not drawn)	-6.98%
Cc1ccc(CN2CCOC3(CCN(C(=O)C4CC=CC4)CC3)C2)cc1	-41.1%
CC(C)(C)CCN1CCN(c2snc(Cl)c2C#N)CC1	58.29%
CN(C)C(=O)NC1COC2(CCN(Cc3ccc(N(C)C)cc3)CC2)C1 (stereo not drawn)	53.98%
CCc1nc(CN(C)c2nccc(N3CCCC(O)C3)n2)no1 (stereo not drawn)	11.38%
CCN1CCc2c(cccc2NC(=O)N(C)C2CCSC2)C1 (stereo not drawn)	51.9%
CCCS(=O)(=O)N1C[C@@H](c2nc(C)no2)C[C@H]2OCC[C@H]21	-27.12%
Cc1cc(C(=O)N2CCc3c(CN(C)C)nn(C)c3C2)[nH]n1	28.2%
O=c1[nH]nc(C2CC2)n1-c1cccc(Cl)c1	-21.72%
Clc1ccc(C2(CNC3=NCCN3)CCCC2)cc1	6.85%
N#Cc1ccccc1CN1C[C@H]2CC[C@@H](C1)N(Cc1cscn1)C2=O	-66.52%
CN(CC(=O)NCc1cc2ccccc2o1)S(C)(=O)=O	-3.17%
CCS(=O)(=O)N1C[C@@H]2CN(Cc3cccs3)CCO[C@@H]2C1	-20.67%
Cc1nnc(N2CC[C@@H](OCC3CC3)[C@@H](Cc3ccccc3)C2)s1	1.74%
CNC(=O)C1CCCN(C(=O)OC)C1 (stereo not drawn)	-0.28%
O=C(O)c1ccnc(-c2ccnc(COc3ccccc3Cl)n2)c1	17.2%
Cc1ncsc1C(=O)NC1CCN(c2ncccc2C#N)CC1	-4.58%
c1coc(-c2nc(CN3CCn4c(nnc4C4CC4)C3)cs2)c1	39.65%
CC(C)(C)NC(=O)CN1CCCC(c2ccc(C(=O)O)cc2)C1 (stereo not drawn)	31.27%
Cc1ccc2nc(CSCC(=O)Nc3nnc(C(C)C)s3)cc(=O)n2c1	-3.16%
CC1=Nc2c(c(=O)[nH]n2C2CCCCC2)C(c2cccnc2)S1 (stereo not drawn)	-30.12%

SMILES	INHIBITION
CN(CC(=O)N1CC(C)(C)[C@@](C)(O)C1)Cc1ccncc1	32.07%
C=C(C)C(=O)N1CCC(C(=O)c2cc(C)cnc2N)CC1	6.57%
Cc1noc(C)c1C(=O)NCC(c1ccsc1)N(C)C (stereo not drawn)	-12.82%
CCSCC(C)NCc1nncn1C1CCCCC1 (stereo not drawn)	37.3%
Cc1nsc(N2CCN(C(=O)Nc3cccc(F)c3)CC2)n1	45.82%
COc1ccc(C(=O)N2CCN(c3cc(CCN)nc(C)n3)CC2)cc1	-10.41%
CCCC(NC(=O)c1cc(C)ccc1O)c1nnn[nH]1 (stereo not drawn)	-7.9%
CC(C)CN1CCc2[nH]cnc2C12CCN(C(=O)c1cccnc1)CC2	0.3%
COCC(=O)NC1(c2cccc(C(F)(F)F)c2)CCC1	24.82%
CCc1c(C(=O)N2CC(C)OC(C)(C)C2)cnn1-c1ccccn1 (stereo not drawn)	24.23%
N#Cc1cccc(NC(=O)C2CCCN2c2nccs2)c1 (stereo not drawn)	6.77%
CCc1ncc(-c2cn(CCSc3ncn[nH]3)nn2)cn1	-5.87%
COc1ncnc(N)c1CNCCc1ccc(-n2cccn2)cc1	18.37%
CC(C)c1cncnc1N1CC[C@H](N2CCOCC2)[C@H](CCCO)C1	68.36%
O=C(NCc1cn2cccnc2n1)C1CC(=O)N(Cc2cccnc2)C1 (stereo not drawn)	-23.46%
CN1CCN(c2ccc(F)cc2NC(=O)NCC[S+](C)[O-])CC1 (stereo not drawn)	17.98%
CCN(Cc1ccncc1)CC1(O)CCN(C(=O)c2cccc(C)c2)C1 (stereo not drawn)	45.73%
COC(=O)C(C)(C)NC(=O)c1cnc(Cc2ccc(F)cc2)s1	-32.82%
O=C(c1cccc(Cl)c1)N1CC[C@H]2[C@H]1CCN2CC1CCOCC1	49.03%
O=C(NCc1cc[nH]n1)N1CCCC(N2CCCC2)C1 (stereo not drawn)	51.94%
COc1ccccc1C1CCN(c2ccc3cc[nH]c3n2)CC1	76.27%
O=C(NC1CC1)N1CCC2(CC1)C(=O)NCCN2Cc1ccccc1	-11.54%

SMILES	INHIBITION
CN(C)Cc1nnc(C2CCCN(Cc3ccc(Cl)s3)C2)n1C (stereo not drawn)	7.64%
CC(C)(C)CC(=O)NCC(=O)NCC(O)c1ccc2ccccc2c1 (stereo not drawn)	-29.53%
CNC(=O)[C@@H](c1ccccc1OC)N1CCC[C@H]1C(=O)N1CC[C@@H](O)C1	50.91%
CN(C)CCNC(=O)c1ccccc1NC(=O)c1cc(Cl)ccc1Cl	13.39%
CN(C(=O)CCNC(=O)C1COc2ccccc21)c1ccccc1 (stereo not drawn)	-0.3%
CCc1nc(CCNC(=O)NC2CC(=O)N(C(C)(C)C)C2)cs1 (stereo not drawn)	3.62%
Cc1nc(C(NS(=O)(=O)N(C)C)c2ccccc2F)no1 (stereo not drawn)	-1.56%
CCn1ccnc1CN1CCCN(C(=O)COC2CCCC2)CC1	57.81%
CCc1cc2c(N3CCCC(c4cc(C(N)=O)[nH]n4)C3)ncnc2s1 (stereo not drawn)	-126.83%
CNC(=O)CN1CCCC12CCN(C(=O)c1ccsc1)CC2	24.15%
CN(C)C(=O)CCCNC(=O)C(c1cccc(F)c1)N(C)C (stereo not drawn)	-4.92%
CC(=O)N1CCC(NC(=O)c2cc(Cl)ccc2-n2cnnn2)CC1	53.19%
CSC1(CNC(=O)N(C)Cc2sccc2C)CCOCC1	57.16%
COc1ccc(C(=O)CCc2nc(C3CC3)no2)cc1	9.43%
CC(=O)c1cccc(NC(=O)Cn2nc(-c3cccs3)oc2=O)c1	51.94%
CCOC(=O)N1CCC(C(=O)Nc2nnc(C(F)(F)F)[nH]2)CC1	-22.24%
CN1CCN(CC2(O)CCCN(C(=O)Cc3cccc(O)c3)CC2)CC1 (stereo not drawn)	12.6%
COc1ccccc1-c1cc(C(=O)Nc2nc[nH]n2)[nH]n1	19.53%
CC(C)Cc1nc(CN2CCOC(Cn3cncn3)C2)no1 (stereo not drawn)	40.17%
CN(C(=O)c1cccc(NCc2cccs2)c1)C(C1CC1)C1CC1	29.41%
CN(C)C(=O)C1CN(Cc2ccccn2)CCN(S(C)(=O)=O)C1 (stereo not drawn)	25.72%
NC(=O)CN1CC2(CCC1=O)CCN(Cc1cc(F)ccc1Cl)CC2	23.7%

SMILES	INHIBITION
COCCNC(=O)c1cc(C2CC2)nc2onc(C3CCNC3)c12 (stereo not drawn)	5.75%
Cc1cc(CN2C[C@H](N3CCOCC3)[C@@H]3OCCC[C@@H]32)oc1C	-0.23%
CN1CCS(=O)(=O)[C@@H]2CCN(C(=O)c3ccccc3)CC[C@@H]21	71.83%
COc1ncccc1C(=O)N(C)Cc1nc(-c2ccccn2)no1	16.37%
CCc1c(C(=O)N2CCC3(CCCN(CCO)C3=O)C2)csc1C (stereo not drawn)	40.64%
CS(=O)(=O)CCC(=O)NC1(c2cccc(C(F)(F)F)c2)CCC1	61%
CCN1CCCC(C)(C(=O)NCc2nncn2CCc2ccccc2)C1 (stereo not drawn)	-4.93%
CCN1CCN(C(=O)c2ccc(=O)n(C)c2)c2ccccc21	-22.63%
Cn1cc(CN2CCc3nc4sccc4c(=O)n3CC2)cn1	35.7%
COCCN1C(=O)[C@@H]2CC[C@H]1CN(c1nccc(C)n1)C2	-1.56%
COc1cccc(CCC2CCCN(C(=O)c3ccc(OC)o3)C2)c1 (stereo not drawn)	38.67%
Cc1nc(C(=O)N(C)C2CC(=O)N(Cc3ccccc3)C2=O)cs1 (stereo not drawn)	50.42%
CC(C)NC(=O)CC(C)NCc1cc(Cl)ccc1F (stereo not drawn)	52.51%
N#Cc1c(F)cccc1Nc1cnn(CC(N)=O)c1	-58.5%
CCOC1CCN(C(=O)c2c(Cl)c3ccccc3n2C)CC1	2.8%
COc1cccc(CNc2c(C)cnc3c2c(=O)n(C)c(=O)n3C)c1	-9.49%
COc1ccc2[nH]cc(-c3ccnc(NC4CCCC4)n3)c2c1	-4.95%
CNC(=O)CS(=O)(=O)C1CCN(S(=O)(=O)c2ccccc2Br)CC1	27.5%
Cc1cc2cc(Nc3c(C#N)c(=O)n(C)c(=O)n3C)ccc2[nH]1	13.53%
CCc1ncc(C(=O)NCCNC(=O)Cc2ccc(F)cc2)s1	61.99%
Cc1cn2c(n1)CCC(NC(=O)c1cc(Br)cn1C)C2 (stereo not drawn)	-2.1%
COc1cc(CN2CCC(COCc3ccccc3)CC2)cc(OC)c1	55.25%

SMILES	INHIBITION
N[C@H]1CN(C(=O)Cc2cc(F)cc(Cl)c2)C[C@@H]1C1CC1	55.39%
COc1cc2c(cc1C(=O)N1CC(c3ccncc3)C1)CCC2	51.96%
Cc1nc(C)c(CC(=O)N2CCC(c3ccn4nccc4n3)CC2)s1	3.58%
Cc1nnc(-c2cccc(C#N)c2)n1C1CCCN(C(C)C)C1=O (stereo not drawn)	-12.01%
O=C(C1CCC1)N1CCC2(CCNCC2)C1	2.94%
N#Cc1ccc(OC2CCN(C(=O)c3ccccc3Cl)CC2)nc1	54.47%
c1ccc(CN2CCOCC3(CCN(C4CCOCC4)C3)C2)cc1 (stereo not drawn)	-28.17%
COc1ccccc1C1(CNc2cc(C(=O)N(C)C)ccn2)CC1	33.78%
Cc1nn(C)c(C)c1C1COCCN1C(=O)c1cc(F)ccc1F (stereo not drawn)	21.52%
Cn1c2ncccc2c(=O)n1CC(=O)NCCc1c(F)cccc1F	-0.83%
COCCN1C[C@@H]2CC[C@H]1CN(CC(=O)Nc1ccn(C)n1)C2	5.28%
CC(C)N1CCCn2c(nc(CNC(=O)c3nccn3C)cc2=O)C1	-25.29%
Cc1cnn(CC2CN(CC(=O)N(C)Cc3ccsc3)CCO2)c1 (stereo not drawn)	47.84%
O=C1NCCN1C1CCCN(Cc2nnc(-c3ccc(F)cc3)o2)C1 (stereo not drawn)	-43.47%
COC(=O)CNC(=O)C12CCC(=O)N1c1cc(Cl)ccc1S2 (stereo not drawn)	48.21%
Cc1cc(C)nc(N2CCOC(C)(C(=O)N(C)C)C2)n1 (stereo not drawn)	19%
O=C(Cc1ccccn1)N1CCCC(c2nccn2CC2CCC2)C1 (stereo not drawn)	54.47%
O=C(Cc1cccnc1)N1CCCC(n2cncn2)C1 (stereo not drawn)	-7.82%
c1cncc(COCC2CNCc3nccn3C2)c1 (stereo not drawn)	38.49%
CO[C@@H]1CCN(C(=O)c2cc(C)on2)C[C@@H]1Cc1ccccc1	52.91%
